# Results as given in PubChem BioAssay AID488909 (Broad Institute, 2010).
# Entries with a potency or affinity are not part of this list. Results filed as inconclusive are left out. Calls of active or inactive are those of the source.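 Rule for the calls: active = fluorescence drops, meaning less fungal growth, with half-maximal dose at most ten times the top valid tested dose; inconclusive = flat curve with 30 to 70% inhibition, or poor fit; inactive = the rest, including compounds that raise the signal.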
# Experiment: resistant Candida growth with fluconazole co-treatment – CaCi-8 strain, Alamar Blue, dry powder, set 2, dose response (AID 488909)
# Details: C. albicans CaCi-8 + fluconazole, 48 h; series mostly up to 26 µM
row,Structure (SMILES),outcome
1,Clc1ccc2c(N3CCNCC3)ccnc2c1,inactive
2,Cc1cc(N2CCN(C(=O)c3ccc(Cl)cc3)CC2)c2ccccc2n1,inactive
3,COCCC(=O)N1CCN(c2ccnc3cc(Cl)ccc23)CC1,inactive
4,N#Cc1ccc(N2CCN(C(=O)c3ccc(Cl)cc3)CC2)nc1,inactive
